Reference: PubChem BioAssay (NCI)
“And” between values parts separate entries of the source, which are not always exact repeats. Equal values may be shown once. Compounds without any hit were thinned out: in the full panel of roughly 79,000, 15% have a hit. The source made the active and inactive calls. Rule as the data show it: active = growth inhibition above about 70%; inactive = the rest.

Legend:
[1] = NCI Yeast Anticancer Drug Screen. Data for the rad50 strain (AID 155);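 also: 0% = growth of vehicle-only cultures of the same strain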; details: S. cerevisiae rad50 strain growth inhibition, stronger effect = higher value
Method in brief: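 DNA repair mutant yeast, compound exposure, growth read-out; inhibition is taken relative to vehicle.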

[2] = NCI Yeast Anticancer Drug Screen. Data for the mec2-1 strain (AID 157); details: S. cerevisiae mec2-1 strain, stronger effect = higher value
Method in brief: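 Vehicle-treated cultures served as reference for growth inhibition of compound-exposed mec2-1 yeast.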

[3] = NCI Yeast Anticancer Drug Screen. Data for the sgs1 mgt1 strain (AID 161);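 also: 0% = growth of cultures given vehicle only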; details: S. cerevisiae sgs1 mgt1 strain, stronger effect = higher value
Method in brief: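 Test agents were incubated with a DNA-repair-mutant yeast strain. Growth was then read and compared against vehicle-treated controls.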

[4] = NCI Yeast Anticancer Drug Screen. Data for the cln2 rad14 strain (AID 165);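 also: 0% = growth equal to vehicle treated cultures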; details: S. cerevisiae cln2 rad14 strain, stronger effect = higher value
Method in brief: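 Each compound was tested on cln2 rad14 yeast. Inhibition of growth was calculated against vehicle-exposed controls.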

[5] = NCI Yeast Anticancer Drug Screen. Data for the bub3 strain (AID 167); details: S. cerevisiae bub3 mutant strain, stronger effect = higher value
Method in brief: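 In this screen, a yeast mutant lacking normal mitotic checkpoint function is challenged with compound. Relative growth versus vehicle gives the inhibition value.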

[6] = NCI Yeast Anticancer Drug Screen. Data for the mlh1 rad18 strain (AID 175); details: S. cerevisiae mlh1 rad18 strain growth inhibition, stronger effect = higher value
Method in brief: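 Vehicle-treated cultures served as the reference for growth inhibition in a yeast strain carrying DNA damage repair alterations exposed to each compound.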

[7] = at 5.0 µM (retest, dose inferred, filed as 0.5)
[8] = at 50.0 µM (retest, dose inferred, filed as 5.0)

Measured: growth inhibition

C=Cc1cc(OC)c2c(c1)c(=O)oc1c2cc(OC)c2c(O)ccc(C3OC(C)C(O)C(C)(O)C3O)c21 (centres undefined)
active: [1]; [7] 96% | [1]; [8] 97% | [1]; at 50.0 µM 90.8% | [2]; [7] 97% | [2]; [8] 97% | [2]; at 50.0 µM 91.8% | [3]; [7] 97% | [3]; [8] 98% | [3]; at 50.0 µM 90.3% | [4]; [7] 97% | [4]; [8] 97% | [4]; at 50.0 µM 90.1% | [5]; [7] 97% | [5]; [8] 98% | [5]; at 50.0 µM 89.4% | [6]; [7] 96% | [6]; [8] 96% | [6]; at 50.0 µM 89.9%

c1ccc2c(c1)c1cccc3c4c5ccccc5c5cccc(c2c13)c54
inactive: [1]; [7] -1% | [1]; [8] -1% | [1]; at 50.0 µM 1.9% | [2]; [7] -2% | [2]; [8] 0% | [2]; at 50.0 µM 15.7% | [3]; [7] -2% | [3]; [8] -1% | [3]; at 50.0 µM 11.4% | [4]; [7] 1% | [4]; [8] -5% | [5]; [7] 0% | [5]; [8] 1% | [5]; at 50.0 µM -1.25% | [6]; [7] -3% | [6]; [8] -2% | [6]; at 50.0 µM 14.6%
active: [4]; at 50.0 µM 78.1%

C=CCC[CH2][Sn]([c]1ccccc1)([c]1ccccc1)[c]1ccccc1
active: [1]; [7] 98% | [1]; [8] 93% | [1]; at 50.0 µM 99.5% | [2]; [7] 99% | [2]; [8] 98% | [2]; at 50.0 µM 99.5% | [3]; [7] 99% | [3]; [8] 98% | [3]; at 50.0 µM 99.4% | [4]; [7] 98% | [4]; [8] 96% | [4]; at 50.0 µM 98.2% | [5]; [7] 97% | [5]; [8] 97% | [5]; at 50.0 µM 99% | [6]; [7] 99% | [6]; [8] 97% | [6]; at 50.0 µM 99.4%

C[N+](C)=C1C=CC(=C2C=CSC=C2)C=C1
inactive: [1]; [7] 22% | [1]; [8] 45% | [1]; at 50.0 µM 11.1% | [2]; [7] 27% | [2]; [8] 36% | [2]; at 50.0 µM 10.3% | [3]; [7] 20% | [3]; [8] 46% | [3]; at 50.0 µM 59.8% | [4]; [7] 29% | [4]; [8] 45% | [4]; at 50.0 µM 25% | [5]; [7] 17% | [6]; [7] 26% | [6]; [8] 52%
active: [5]; [8] 72% | [5]; at 50.0 µM 79.2% | [6]; at 50.0 µM 89.8%

S=C(SSC(=S)N1CCCCC1)N1CCCCC1
inactive: [1]; [7] 50% | [1]; at 50.0 µM 9.4% and 16.8% | [2]; [7] 55% | [2]; at 50.0 µM 13.6% and 5.4% | [3]; [7] 48% | [3]; at 50.0 µM 18.5% and 12.8% | [4]; [7] 55% | [4]; at 50.0 µM 24.9% and 19.5% | [5]; at 50.0 µM 9.8% and 4.25% | [6]; [7] 34% | [6]; at 50.0 µM 54.8% and 12.6%
active: [1]; [8] 99% | [2]; [8] 99% | [3]; [8] 99% | [4]; [8] 99% | [5]; [7] 70% | [5]; [8] 99% | [6]; [8] 99%

CCCCCCC[CH2][Sn]([F])([F])[CH2]CCCCCCC
inactive: [1]; [7] 3% | [1]; [8] -7% | [1]; at 50.0 µM 41% | [2]; [7] 12% | [2]; [8] 4% | [2]; at 50.0 µM 46.5% | [3]; [7] -1% | [3]; [8] -2% | [3]; at 50.0 µM 7.45% | [4]; [7] -1% | [4]; [8] -5% | [4]; at 50.0 µM 19.9% | [5]; [7] 4% | [5]; [8] -1% | [5]; at 50.0 µM -5.1% | [6]; [7] 4% | [6]; [8] -15% | [6]; at 50.0 µM 40.2%

O=C(O)/C=C\c1c[nH]c2ccccc12
active: [1]; [8] 97% | [1]; at 50.0 µM 75.8% | [2]; [8] 89% | [3]; [8] 87% | [4]; [8] 89% | [5]; [8] 95% | [6]; [8] 97%
inactive: [1]; [7] 10% | [2]; [7] -2% | [2]; at 50.0 µM 38.3% | [3]; [7] 2% | [3]; at 50.0 µM 60.2% | [4]; [7] -6% | [4]; at 50.0 µM 1.45% | [5]; [7] -2% | [5]; at 50.0 µM 50.8% | [6]; [7] -17% | [6]; at 50.0 µM 42.4%

COC1/C=C\C=C(/C)C(=O)NC2=CC(=O)C(NCCCl)=C(CC(C)CC(OC)C(O)C(C)/C=C(/C)C1OC(N)=O)C2=O (centres undefined)
inactive: [1]; [7] 24% | [2]; [7] 49% | [6]; [7] 53%
active: [1]; [8] 97% | [1]; at 50.0 µM 91% | [2]; [8] 98% | [2]; at 50.0 µM 92.3% | [3]; [7] 89% | [3]; [8] 99% | [3]; at 50.0 µM 92.6% | [4]; [7] 88% | [4]; [8] 94% | [4]; at 50.0 µM 90.4% | [5]; [7] 87% | [5]; [8] 98% | [5]; at 50.0 µM 90.5% | [6]; [8] 98% | [6]; at 50.0 µM 89%
